PubChem BioAssay (NCI)
The panel holds about 79,000 compounds, 15% with a hit somewhere; the sample as a whole holds those more often. The source made the active and inactive calls. No stated cut-off is given here; in the data, active means growth inhibition above about 70%; inactive means the rest.

Legend:
[1] = NCI Yeast Anticancer Drug Screen. Data for the rad50 strain (AID 155);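 further: 0% = growth of vehicle-only cultures of the same strain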; details: S. cerevisiae rad50 strain growth inhibition; at 50.0 µM; hits give high values
Method in brief: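 Genetically altered yeast (DNA repair pathway); compound treatment; growth inhibition vs vehicle ctrl.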

[2] = NCI Yeast Anticancer Drug Screen. Data for the mec2-1 strain (AID 157); details: S. cerevisiae mec2-1 strain, at 50.0 µM, hits give high values
Method in brief: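 Yeast mec2-1 mutant treated with compound. Readout: growth inhibition vs vehicle controls.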

[3] = NCI Yeast Anticancer Drug Screen. Data for the sgs1 mgt1 strain (AID 161);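 further: 0% = growth of cultures given vehicle only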; details: S. cerevisiae sgs1 mgt1 strain, at 50.0 µM, hits give high values
Method in brief: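 Test agents were incubated with a DNA-repair-mutant yeast strain. Growth was then read and compared against vehicle-treated controls.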

[4] = NCI Yeast Anticancer Drug Screen. Data for the cln2 rad14 strain (AID 165);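 further: 0% = growth equal to vehicle treated cultures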; details: S. cerevisiae cln2 rad14 strain, at 50.0 µM, hits give high values
Method in brief: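 cln2 rad14 yeast strain; compound exposure; growth inhibition read vs vehicle controls.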

[5] = NCI Yeast Anticancer Drug Screen. Data for the bub3 strain (AID 167); details: S. cerevisiae bub3 mutant strain, at 50.0 µM, hits give high values
Method in brief: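 Yeast carrying a defined mutation is treated with each compound, and growth is compared with that of vehicle-exposed cells to give inhibition.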

[6] = NCI Yeast Anticancer Drug Screen. Data for the mlh1 rad18 strain (AID 175); details: S. cerevisiae mlh1 rad18 strain growth inhibition; at 50.0 µM; hits give high values
Method in brief: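 Yeast w/ defined DNA-repair lesions; compound exposure; growth vs vehicle controls → % inhibition.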

Measured: growth inhibition

CN(Cc1ccc(Cl)cc1)C(=O)NCCCCCCNC(=O)N(C)Cc1ccc(Cl)cc1
active: [1] 96.8% | [2] 96.6% | [3] 95.7% | [4] 96.2% | [5] 95.7% | [6] 96.8%

CC(C)(C)CC(C)(C)c1ccc(OCCOc2ccc([N+](=O)[O-])cc2N)cc1
inactive: [1] 56.5% | [2] 11.1% | [3] 41.6% | [4] 4% | [5] 4.9% | [6] 26.1%

O=[N+]([O-])c1ccc2c(c1)Cc1cc(N(CBr)CBr)ccc1-2
inactive: [1] 6.35% | [2] 5.8% | [3] -1.4% | [4] -21.7% | [5] -7.55% | [6] 18.9%

CCOC1(OCC)C2(Cl)C(Cl)=C(Cl)C1(Cl)C1CCCC12 (stereo not given)
inactive: [1] 23.7% | [2] 3.75% | [3] 11.5% | [4] 17.1% | [5] -12.7% | [6] 20.6%

[N-]=[N+]=Nc1ncnc2c1sc(=S)n2-c1ccccc1
inactive: [1] -6.65% | [2] 21.1% | [3] -24.1% | [4] 3.6% | [5] 15.8% | [6] -2.4%

O=C(Nc1ccccc1)c1ccc2ccccc2n1
inactive: [1] -12.7% | [2] -31% | [3] -22.1% | [4] -10.1% | [5] 10.6% | [6] 6.75%

Nc1nnc(Sc2n[nH]c(=O)[nH]c2=O)s1
inactive: [1] -8.8% | [2] -2.6% | [3] -14.3% | [4] -0.2% | [5] -4.9% | [6] -8.05%

CC(=O)CC(=O)Nc1cccc(O)c1
inactive: [1] -15% | [2] -21.8% | [3] -14.9% | [4] 11.8% | [5] -3.85% | [6] -2.85%

Cc1c(C)c(C)c(S(=O)(=O)NCCNS(=O)(=O)c2c(C)c(C)c(C)c(C)c2C)c(C)c1C
inactive: [1] 5.7% | [2] -16.4% | [3] -0.7% | [4] 15.3% | [5] -2.5% | [6] 1.7%

CNC(=O)NC(c1cc(OC)c(O)c(OC)c1)c1cc2c(cc1O)OCO2 (stereo not given)
inactive: [1] 29.5% | [2] 38.8% | [3] 11.8% | [4] 9.6% | [5] 8.05% | [6] 44.6%

O=C(O)C(=O)NCc1cnccn1
inactive: [1] 10.9% | [2] -8.25% | [3] -3.65% | [4] -29.6% | [5] 11.9% | [6] -19.1%

CN1CCCC1c1cccnc1.O=C(O)c1ccccc1O.O=C([O-])c1ccccc1[OH2+].O=C([O-])c1ccccc1[OH2+].[Mn+2] (stereo not given)
inactive: [1] -3.05% | [2] -0.4% | [3] -24.7% | [4] -30.7% | [5] -29% | [6] 4.15%

C=CCOc1cc2c(cc1Cc1ccc3c(c1)OCO3)OCO2
inactive: [1] -6.85% | [2] -7.75% | [3] -7.9% | [4] 9.25% | [5] 7.5% | [6] -3.05%

C/C(=N/NC(=O)c1ccccc1O)c1ccc(/C(C)=N\NC(=O)c2ccccc2O)c2nc3cc(C)c(C)cc3nc12
inactive: [1] -41.2% | [2] -14.3% | [3] -31.4% | [4] 4.65% | [5] 6.7% | [6] -27.8%

CC(C)(C)CC(CC(C)(C)C)C(=O)O
inactive: [1] 28.9% | [2] -1.2% | [3] -3.5% | [4] 1.85% | [5] 4.05% | [6] 21.3%

O=c1[nH]cnc2oc(-c3ccccc3)nc12
inactive: [1] -0.3% | [2] -0.7% | [3] -6.35% | [4] -41.2% | [5] -15.8% | [6] 4.75%

CCOC(=O)NN1C(=O)c2cccc3c([N+](=O)[O-])ccc(c23)C1=O
active: [1] 86.2% | [3] 93.5% | [4] 88.4% | [5] 78.3% | [6] 85.8%
inactive: [2] 61.9%

COC(=O)c1cc2c(cc1CC(Cc1ccc3c(c1)CCC3)C(=O)OC)CCC2 (stereo not given)
inactive: [1] 27.9% | [2] 1.25% | [3] -21.6% | [4] -34.1% | [5] 3.95% | [6] -4.65%

C[C@@]12CCC[C@H]1[C@@H]1CCC3=CC(=O)CC[C@]3(C)[C@H]1CC2
inactive: [1] 4.15% | [2] 1.45% | [3] -5.55% | [4] -27.1% | [5] 10.7% | [6] 1.05%

COC(=O)c1ccccc1CC1Cc2ccc3c(c2C1)CCC3 (stereo not given)
inactive: [1] -0.8% | [2] 5.45% | [3] -1.65% | [4] -31.6% | [5] 2.55% | [6] 13.7%

O=C(O)CCC(C(=O)O)N1C(=O)C2C3CCC(C3)C2C1=O (stereo not given)
inactive: [1] -26% | [2] -33.9% | [3] -36.2% | [4] -16% | [5] -24.9% | [6] -5.45%

CC(=O)Nc1ccc([N+](=O)[O-])cc1
inactive: [1] 30.9% | [2] -0.75% | [3] -5.3% | [4] 5.55% | [5] 14.7% | [6] 1%

Cn1c(=S)sc2ccc(S(=O)(=O)C(F)F)cc21
inactive: [1] 23.7% | [2] 20.9% | [3] 4.7% | [4] 12.8% | [5] 22.6% | [6] 25.1%

Cc1oc2nc(N(C)C)nc(Cl)c2c1C
inactive: [1] 7.15% | [2] 5.8% | [3] 8.25% | [4] 12.5% | [5] 22.1% | [6] -15%

COc1cc(C(O)C(=O)c2cnc3cc([N+](=O)[O-])ccc3n2)ccc1O (stereo not given)
inactive: [1] 24.8% | [2] 11.3% | [3] -10.8% | [4] 2.15% | [5] -19% | [6] -1.95%

Cn1cnc(N)c(N=O)c1=O
inactive: [1] -0.1% | [2] 8.65% | [3] 10.1% | [4] 18.7% | [5] -9.75% | [6] 6%

S=c1[nH]ncn1/N=C/c1ccccc1Cl
inactive: [1] 23.6% | [2] 37% | [3] 54.4% | [4] 22.9% | [5] -5.65% | [6] 37.6%

CC(C)c1ccc(OC(=O)N(c2ccccc2)c2ccccc2)cc1
inactive: [1] 12.4% | [2] 15% | [3] -5.35% | [4] 3.5% | [5] -1.6% | [6] -2.8%

Cc1ccccc1N1CCOS(=O)OC(C)C1 (stereo not given)
inactive: [1] -3.6% | [2] 23.7% | [3] 64.8% | [4] 39.9% | [5] 55.3% | [6] 57.5%

S=C(S)N1CCN(c2cccc(Cl)c2)CC1
active: [6] 70.5%
inactive: [1] 40.2% | [2] 16.1% | [3] 58.5% | [4] 44.7% | [5] 47.1%

O=C(Cc1ccc2cc3c(cc2c1)OCO3)NCCc1ccc2c(c1)OCO2
inactive: [1] 30.4% | [2] -8.4% | [3] 25.8% | [4] -11.2% | [5] -1.25% | [6] 8.8%

O=C(O)c1nc2ccccc2c(=O)[nH]1
inactive: [1] -3.4% | [2] -4.25% | [3] -9.7% | [4] -43.1% | [5] -12.2% | [6] -4.6%

Cc1ccc(S(=O)(=O)Oc2c(Cl)c(Cl)c(Cl)c(Cl)c2Cl)cc1
inactive: [1] -9.5% | [2] -10.1% | [3] 2.2% | [4] -15.3% | [5] 9.5% | [6] 5%

CC(C)(C#N)CCCCC(C)(C)C#N
inactive: [1] 3.1% | [2] 0.7% | [3] 1.2% | [4] 11.8% | [5] 12.4% | [6] 3.8%

O=C(Nc1ccccc1[N+](=O)[O-])C(=O)Nc1ccccc1[N+](=O)[O-]
inactive: [1] -7.55% | [2] 5.9% | [3] -2.95% | [4] -22.5% | [5] -0.9% | [6] -0.25%

c1ccc(C2(c3ccccc3)c3ccccc3-c3ccccc32)cc1
inactive: [1] -16.2% | [2] 17.4% | [3] 20.3% | [4] -17.9% | [5] -26.9% | [6] 2.2%

N=C(CC(=O)Nc1ccccn1)c1ccccc1
inactive: [1] 1.25% | [2] -28.7% | [3] -23.3% | [4] -32% | [5] -20.9% | [6] -16.6%

Clc1ccc(NC2=NCCN=C(Nc3ccc(Cl)c(Cl)c3)SS2)cc1Cl
inactive: [1] -26.9% | [2] -21.4% | [3] -14.7% | [4] -14.1% | [5] -28.1% | [6] -33.6%

Cc1c(Cl)cccc1NC(=O)Nc1ccccc1
inactive: [1] -1.35% | [2] 3.3% | [3] -6.25% | [4] -8.1% | [5] 4.1% | [6] 7.65%

CCCNC1=C(OC)C(=O)C(NCCC)=C(OC)C1=O
inactive: [1] -0.3% | [2] 6.8% | [3] 9.15% | [4] -47.5% | [5] 2% | [6] -9.15%
